Only some compounds are listed: those with a hit (about 2.3% of all), similar ones and a draw of the others.
CHO-K1 Ca ag = counter-screen for M1 agonists: effect in parental CHO-K1 cells; activation, % at 3 µM; AID 602248, 2012; Fluo-8 calcium fluorescence; scaled to maximal ATP response, vehicle zero; 0.48% of 360,000 active; in the data active means activation above about 15%;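 further: untransfected CHO-K1 host cells lacking M1 receptor as counterscreen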
M1 PAM = human M1 muscarinic receptor positive allosteric modulators, primary screen, CHO-K1 cells, Fluo-8 calcium fluorescence, 1536-well | Muscarinic acetylcholine receptor M1 (Homo sapiens), P11229 | CHO-K1 hM1, ACh EC20; 0% = ACh EC20, 100% = maximal ACh | activation, % at 3 µM | 0.088% of 360,000 active; in the data active means activation above about 19%, passing the limit was not always enough
Target sequence (P11229 whole entry, looked up): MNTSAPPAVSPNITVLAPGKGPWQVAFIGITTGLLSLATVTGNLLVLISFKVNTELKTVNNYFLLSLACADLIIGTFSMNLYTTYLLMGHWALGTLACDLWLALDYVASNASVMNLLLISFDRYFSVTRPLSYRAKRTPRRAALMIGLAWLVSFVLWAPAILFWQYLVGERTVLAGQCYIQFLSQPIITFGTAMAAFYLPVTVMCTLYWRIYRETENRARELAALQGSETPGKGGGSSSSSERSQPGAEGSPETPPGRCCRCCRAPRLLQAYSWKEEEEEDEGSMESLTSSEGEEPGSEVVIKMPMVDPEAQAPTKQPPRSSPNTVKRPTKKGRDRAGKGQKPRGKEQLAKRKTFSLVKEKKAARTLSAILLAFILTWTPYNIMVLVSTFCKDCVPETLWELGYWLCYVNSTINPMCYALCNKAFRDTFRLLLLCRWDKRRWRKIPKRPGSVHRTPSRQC
CHRM1 agonist = human M1 muscarinic receptor agonists, primary screen, Fluo-8 calcium fluorescence, CHO-K1 cells, HTS | CHO-K1 hM1, agonist mode; 0% DMSO, 100% acetylcholine EC100 | activation, % at 3 µM | 0.33% of 360,000 active;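 active means activation above the run's mean compound activation plus 3 SD, cut at about 16% in these data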;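 further: peak over basal fluorescence ratio within a 140 s kinetic read after compound addition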
M1 PAM parental = nonselective calcium activators in parental CHO-K1 cells, primary screen, counter-screen for M1 PAM project, cell-based, Fluo-8 calcium fluorescence, full deck, 1536-well. ATP EC20; 0% at ATP EC20, 100% at ATP max. activation, % at 3 µM. 0.02% of 360,000 active. AID 602247, 2012;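 active means activation above the run cutoff, the mean activation of all test compounds plus 3 SD, cut at about 40% in these data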;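 further: peak over basal fluorescence ratio in a 140 s read after ATP addition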
CHRM1 antagonist = human M1 muscarinic receptor antagonists, primary screen, CHO-K1 cells, Fluo-8 calcium fluorescence, 1536-well; Muscarinic acetylcholine receptor M1 (Homo sapiens), P11229; CHO-K1 hM1, ACh EC80 antagonist; inhibition, % at 3 µM; 1.3% of 360,000 active;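 active means percent inhibition above its own plate's cutoff, namely the mean of that plate's compound wells plus 3 SD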;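 further: peak over basal fluorescence ratio during 140 s after agonist addition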
CHO-K1 Ca antag = M1 antagonist counterscreen hit in parental CHO-K1 cells | 0.6% of 360,000 active | inhibition, % at 3 µM | ATP-induced calcium, Fluo-8 fluorescence;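 active means inhibition above a per-plate cutoff, the plate's mean sample inhibition plus 3 SD, cut at about 24% in these data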
Numbers stand for hits; - = inactive.

SMILES	CHO-K1 Ca ag	M1 PAM	CHRM1 agonist	M1 PAM parental	CHRM1 antagonist	CHO-K1 Ca antag
Cc1ccc(S(=O)(=O)C(c2ccccc2)c2c(C)noc2C)cc1 (configuration not stated)	-	-	-	-	-	-
C[C@@]12C(=O)Nc3ccccc3C(=O)N1[C@H]1c3cc(Cl)ccc3OC[C@@H]1[C@@H]2c1ccccc1	-	-	-	-	33.3	-
COc1ccccc1OCCCCOc1ccccc1C(C)=O	-	-	-	-	-	-
COc1ccc(NS(=O)(=O)c2cc(NC(=O)CCc3ccc(OC)c(OC)c3)ccc2N2CCOCC2)cc1	-	-	-	-	-	-
CCOc1ccccc1NC(=O)C(OC(=O)c1cnc(C)cn1)c1ccccc1 (configuration not stated)	-	-	-	46.1	-	-
CCC1(c2ccc(F)cc2)NC(=O)N(CC(=O)c2cc(C)n(C3CC3)c2C)C1=O (configuration not stated)	25.6	-	30.3	-	-	-
Cc1cc(NC(=O)CS(=O)(=O)c2cn(Cc3ccc(F)cc3)c3ccccc23)no1	-	-	32	-	-	-
COc1cc2nc(C3CCC3)nc(N3CCN(c4ccccc4OC)CC3)c2cc1OC	-	-	-	-	66	-
O=C(OCc1cn([C@H]2CN(C(=O)c3cccs3)[C@@H](c3ccc(Cl)cc3)C[C@@H]2O)nn1)c1ccccc1	-	-	-	-	-	-
CC1C=CCC2C(=O)N(c3cccc(C(=O)NCc4ccccc4)c3)C(=O)C12 (configuration not stated)	-	-	-	-	-	-
COC(=O)c1[nH]c2ccccc2c1NC(=O)CN1CCN(c2cccc(OC)c2)C(C)C1 (configuration not stated)	-	-	-	-	-	28
COCCN(CCOC)Cc1cc(=O)oc2cc(C)cc(C)c12	-	-	-	-	-	-
CN(C)CCCNCC(=O)c1c(-c2ccccc2)n(C)c2ccccc12	-	-	-	-	-	-
CCCCN1C(=N)N([C@@H](C)CN2CCC[C@H]2CN2C(N)=NC[C@@H]2Cc2ccccc2)C[C@H]1Cc1ccccc1	-	-	-	-	93.8	-
COC(=O)c1cc(OC(=O)CCc2ccc(OC)c(OC)c2)cc(C(=O)OC)c1	-	-	-	-	-	-
CCN(CC)CC#CCC(O)(c1ccccc1)C1CCCC1 (configuration not stated)	-	-	-	-	102	-
CC(C)CN1C(=O)C(=O)N(CC(=O)N2c3ccccc3NC(=O)CC2C)C1=O (configuration not stated)	-	-	-	-	-	-
O=C(O)CCCC(=O)Nc1nc(-c2ccc(F)cc2)cs1	-	-	-	-	-	-
CCN(CC)S(=O)(=O)c1csc(C(=O)Nc2ccccn2)c1	-	-	-	-	-	27.1
CCCN(CCC)S(=O)(=O)c1cccc(-c2csc(C)n2)c1	21.6	-	-	-	-	-
Cc1cc(Cl)c(OCCOCCN2CCN(C)CC2)c(Br)c1	-	-	-	-	-	-
CC(C)(C)CN1CCC(Oc2cccc(C(=O)NCCCOc3cccnc3)c2)CC1	-	-	-	-	-	24
CCn1c(C)nc2cc(C(=O)OC(C(F)(F)C(F)F)C(F)(F)C(F)F)ccc21	-	-	-	-	29	45
O=C(NCCNC(=O)Nc1ccc(Cl)cc1)Nc1ccc(Cl)cc1	-	-	-	-	-	-
CCOC(=O)COc1nc(-c2ccccc2)cc(-c2ccco2)c1C#N	-	-	-	-	40	-
SMILES	CHO-K1 Ca ag	M1 PAM	CHRM1 agonist	M1 PAM parental	CHRM1 antagonist	CHO-K1 Ca antag
Cc1cc(C)n2nc(SC(C)C(=O)N(C)c3ccccc3)nc2n1 (configuration not stated)	-	-	-	-	-	-
COc1ccc(CC(=O)NC(=S)Nc2cccc(CO)c2)cc1	-	-	29	-	-	-
CC1(C)Oc2ccc3ccc(=O)oc3c2/C(=C/NNC(N)=O)C1=O	-	-	-	-	-	-
COc1ccccc1C(CNC(=O)c1cccc(S(=O)(=O)N2CCCc3ccccc32)c1)N(C)C (configuration not stated)	-	-	-	-	101	-
Cn1c(=O)n(CCc2ccccc2)c(=O)c2c1nc1n2CCN1Cc1ccco1	-	-	-	-	32	-
O=S(=O)(c1cccc2nsnc12)N1CCCCC1	-	-	-	-	-	-
CCC(CC)C(=O)Nc1nnc(SCC(=O)NC(C)(C)C)s1	-	-	-	-	-	-
COc1ccccc1OCCNC(=O)c1cccc(S(=O)(=O)NCc2ccccc2)c1	-	-	-	-	-	-
C[C@@H]1[C@H](O)C[C@@]23COC(=O)C2=CCC[C@@H]3[C@@]1(C)CC/C(=C/CO)CO	-	-	-	-	-	-
COC(=O)c1ccc(COC(=O)CNC(=O)c2cccs2)cc1	-	-	-	-	-	-
COc1ccc2c(c1)C=C(CN1CCN(C3CCCC3)C(CCO)C1)CO2 (configuration not stated)	-	-	-	-	95.2	-
CC1=CC(=O)C(C(C)C)=C/C1=N/OS(=O)(=O)c1ccccc1	20	-	-	-	61	50
CC1CCN(CC(C)OC(=O)c2ccc3c(c2)OCCO3)CC1 (configuration not stated)	-	-	-	-	67	-
COc1cccc(CC(=O)Nc2cccc3ccccc23)c1	-	-	-	-	-	-
c1ccc(-c2nc3ccccc3[nH]2)nc1	-	-	-	-	-	-
O=C(OCC(=O)N1CCN(C(=O)c2ccco2)CC1)c1ccccc1OCc1ccc(Cl)cc1	-	-	-	-	-	-
CCOC(=O)N1CCN(CC(=O)Nc2sccc2C#N)CC1	-	-	-	-	-	-
O=C(NCCOc1ccccc1)C1CCC(=O)N(CCCN2CCCC2=O)C1 (configuration not stated)	-	-	-	-	-	-
N#CC(c1ccc(Cl)cc1)c1ccc2c(C(F)(F)F)cc(C(F)(F)F)nc2n1 (configuration not stated)	-	-	-	-	-	24
COc1c(F)c(F)c(C(=O)O)c(Nc2ccc(C)cc2C)c1F	-	-	-	-	-	-
